Source: PubChem BioAssay
IkB signaling: inhibitors of IkB signaling in ABC-DLBCL cells; Potency, µM (series often up to 57.1 µM), without a hit: top-dose IkBa stabilization activation; 0.04% of 110,000 active; ABC-DLBCL IkBa-CBG/CBR dual luciferase ratio, 4 h; response scale: scaled: untreated 0%, proteasome inhibitor 100%; active means well fitted curve in the direction sought with a large enough effect in the signal ratio, not every such curve was filed as active; inconclusive means small, poorly fitted or top-dose-only effect, or a change in a side signal; the % refers to the signal ratio;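 further: the direction sought is a rising ratio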
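Curves were fitted separately to fusion (green), unfused (red) and ratio luminescence, then classed by r2, magnitude and activity. Cells: OCI-Ly3, 4 h compound plus doxycycline at 37C; 10 uM MG-132 defined full response.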
p53ts 39C tox: p53ts cell cytotoxicity, nonpermissive temperature. Potency, µM (series often up to 46.1 µM), without a hit: top-dose activity change, negative = cell killing, most hits filed as cytotoxic. H1299-p53A138V viability at 39C, ATP luminescence, 24 h. AID 902. 1.5% of 130,000 active; further: on the % scale 0 is the no-effect control and ±100 the full control effect; nearly all actives have a fitted effect of over 55% in size
Peg3 imprint: genomic imprint erasure induction. mouse ES Peg3-LacZ reporter, beta-gal luminescence, 40 h. Potency, µM (titrated, usually from 60.7 µM), without a hit: at the highest dose activity change, positive = activation, actives largely listed as activators. 0.02% of 110,000 active. AID 1948
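Gelatin-coated wells received 300 freshly trypsinized female ES cells with a Peg3LacZ-Neo reporter on the maternal allele, then incubated 40 hours at 37C. BetaGlo was added for 5 minutes at room temperature before a single luminescence read.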
p53ts 32C tox: p53ts cell cytotoxicity, permissive temperature. H1299-p53A138V at 32C, ATP luminescence viability, 24 h. Potency, µM (series often up to 46.1 µM), without a hit: top-dose activity change, negative = cytotoxicity, most hits filed as cytotoxic. 0.93% of 130,000 active. AID 924;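 further: 0% = DMSO and -100% = full killing by reference compound; nearly all actives have a fitted effect of over 55% in size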
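Cells: H1299 p53ts (A138V), 600/well, pre-incubated 16–30 h at 37C. Cpd up to 46 uM, 24 h, 32C. Readout: ATPlite luminescence, 20 min RT. Normalization: DMSO vs tamoxifen 100 uM. AC50 by Hill equation.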
Numbers without * were called inactive; ? = inconclusive; . = not tested or not shown; ! = a repeat was not active; [ ] = remark or other dose. Compounds with a hit are over-represented: about 1.8% of the library has one in this group of screens. Unless noted, the call rests on the fitted dose curve; in most records, active means well fitted curve in the direction sought with a large enough effect; inconclusive means small, poorly fitted or top-dose-only effect, or another doubt; inactive means no such curve, though single readings can be large; an effect the other way counts as inactive or inconclusive. Potency means the concentration at half of the fitted maximal effect.

SMILES | IkB signaling | p53ts 39C tox | Peg3 imprint | p53ts 32C tox
CC(C)c1ccc(-c2noc(SCC(=O)N3CCCCC3)n2)cc1 | ? | 16µM* | -4%[10.9 µM] | 13µM*
N#Cc1c(C(F)(F)F)cc(-c2cccs2)nc1SCC(=O)Nc1cccc(Cl)c1 | 1% | -5% | -4%[10.9 µM] | -2%
Fc1ccc(Cc2cn3cc(-c4ccc(F)cc4)nc3s2)cc1 | ? | 7.9µM* | -13%[10.9 µM] | ?
Cc1ccc(S(=O)(=O)Nc2ccc(O)c(C(=O)O)c2)c(C)c1 | . | 8% | . | 23%
CC1=NN(c2ccccc2)C(=O)/C1=C\c1cc(C)n(-c2ccccc2)c1C | . | 20% | . | .
O=C(NCCCCN1CCCC1)c1ccc(-n2c(=O)c(=O)[nH]c3ccccc32)cc1 | . | 5% | . | 0%
O=C(Nc1ccc2c(c1)OCO2)c1noc2c1CCCCC2 | ? | 16µM* | -75% | 16µM*
CCc1ccc(S(=O)(=O)Nc2cccc(-c3ccc(N4CCCCC4)nn3)c2)s1 | -2% | 16µM* | -15%[10.9 µM] | 13µM*
NC(=O)c1ccc(-c2ncc(-c3ccccc3)o2)cc1 | 7% | 20µM* | -6% | ?
COc1cccc(-c2cc(C(=O)Nc3cc(Cl)ccc3O)on2)c1 | 1% | -15% | -10%[10.9 µM] | -1%
CC(C)=CCNc1ncnc2nc[nH]c12 | 0%[11.4 µM] | 12%[9.22 µM] | 1%[10.9 µM] | 1%[9.22 µM]
CN(C)CCCNc1cc(N2CCN(C3CCCCC3)CC2)c2noc3c2c1C(=O)c1ccccc1-3 | 0% | 20µM* | -13%[10.9 µM] | -12%
CCc1ccc(OCC(=O)Nc2ncn[nH]2)c(Br)c1 | -5% | 1.6µM* | -22%[10.9 µM] | 1.6µM*
CC(C)S(=O)(=O)c1oc(-c2cccs2)nc1S(=O)(=O)c1ccc(F)cc1 | ? | 3.2µM* | -41%[10.9 µM] | ?
O=C(Nc1nc2ccc(F)cc2s1)c1nc(S(=O)(=O)Cc2ccccc2)ncc1Cl | -4% | ? | -50%[10.9 µM] | ?
CCc1ccc(-c2[nH]nc3nc(-c4cc(OC)ccc4OC)cc(C(=O)O)c23)cc1 | 16% | 4µM* | ? | -2%
O=C(Nc1cc(Cl)cc(Cl)c1)c1ccc(F)c(S(=O)(=O)N2CCc3ccccc32)c1 | 3% | 13% | -17%[10.9 µM] | 5%
Cc1ccc(C(=O)/C=C/c2cn(CC(O)CN3CCCCCC3)c3ccccc23)cc1 (stereo not drawn) | ? | 13µM* | ? | ?
C[C@H](Cc1ccc(O)c(O)c1)[C@@H](C)Cc1ccc(O)c(O)c1 | 6%[11.4 µM] | 20µM* | 17% | ?
Cc1ccc2nc3sc(C(=O)N4CCOCC4)c(N)c3cc2c1 | ? | 6.3µM* | -34% | 6.3µM*
CC(C)c1ccc(-c2noc(SCC(=O)N(C)c3ccc(F)cc3)n2)cc1 | 4% | -17% | -17%[10.9 µM] | 1%
COc1ccc(-c2nc3ccccc3n2Cc2ccc(Cl)cc2)cc1 | ? | 38% | ? | -7%
O=C(Nc1nc2c(s1)CCCC2)c1cc(-c2ccc3c(c2)OCO3)nc2ccccc12 | . | -6% | . | .
CCc1c2c(nc3c(C(C)C)cccc13)-c1cccc(=O)n1C2 | . | ? | -14% | 1%
Nc1nc(-c2nc3ccccc3[nH]2)cs1 | ? | 13µM* | -82% | 16µM*
SMILES | IkB signaling | p53ts 39C tox | Peg3 imprint | p53ts 32C tox
Cn1c(=O)c2cc(C(=O)NC3CCCCCC3)sc2c2ccccc21 | 1% | 7.9µM* | -10%[10.9 µM] | ?
CCCCOCc1cc(CN2CCN(c3cccc(Cl)c3)CC2)c(O)c2ncccc12 | -1% | 3% | 29%[10.9 µM] | 5%
Fc1ccc(-n2ncc3c(NCCCN4CCOCC4)ncnc32)cc1 | 0% | ? | 24%[10.9 µM] | -8%
COc1cccc(/C=C/C(=O)Nc2ccc3nc(N4CCN(C)CC4)cc(C)c3c2)c1OC | ? | 13µM* | 2%[10.9 µM] | ?
Cc1cc(C)c(CSc2nnc(C)n3c2cc2occc23)c(C)c1 | -1% | 20µM* | -11%[10.9 µM] | -20%
O=C(COc1ccccc1)NCCc1csc(-c2ccc(Cl)cc2)n1 | ? | -19% | 3%[10.9 µM] | 0%
CCN(CC)[C@@H](C)C(=O)N1c2ccccc2Sc2ccccc21 | 3% | . | . | .
CCOc1ccc(C(=O)Nc2nnn(CC)n2)cc1 | -2% | 13µM* | -80% | 10µM*
COc1ccc2nc(NC(=O)c3nc(SCc4ccccc4F)ncc3Cl)sc2c1 | 0% | -20% | 14%[10.9 µM] | 5%
O=C(Nc1ccc2nc(-c3ccco3)[nH]c2c1)c1cccs1 | 9% | 13µM* | -12% | 10µM*
Cc1nc2cc(NC(=O)N3c4ccccc4CC3C)ccc2n1C (stereo not drawn) | 3% | 5µM* | -66% | 6.3µM*
Cc1ccc(NC(=O)/C=C\C(=O)N(c2ccc(C(C)C)cc2)C(C(=O)NCc2ccco2)c2ccc(F)cc2)cc1 (stereo not drawn) | ? | -10% | -19%[10.9 µM] | 19%
Cc1ccc2scc(N3CCN(c4cccc(C(F)(F)F)c4)CC3)c(=O)c2c1 | -1% | ? | -25%[10.9 µM] | -4%
Cc1cc(NC(=O)CCC2CCCCC2)no1 | . | -10% | . | -13%
C/C(=N\Nc1nc2ccccc2[nH]1)c1cc2ccccc2o1 | . | 13µM* | . | 16µM*
CCOC(=O)c1cnc2c(-c3ccccc3)c(C)nn2c1N | -1% | -7% | 4% | 8%
Cc1cc(N)n2ncc(-c3ccccc3)c2n1 | ? | 10µM* | 3% | ?
CCOC(=O)c1ccc(NC(=O)CCn2c(=O)c3cccn3c3ccccc32)cc1 | ? | -6% | -4%[10.9 µM] | 7%
CCOc1ccc(-c2cc(C(=O)N3CCN(S(=O)(=O)c4cc(Cl)ccc4OC)CC3)[nH]n2)cc1 | . | . | . | 1%
O=C(NNc1ncnc2c1cnn2-c1ccccc1)c1cccc(Cl)c1 | 1% | 35% | -6%[10.9 µM] | ?
CCOC(=O)c1cnc2c(-c3ccccc3)cnn2c1N | ? | 7.9µM* | -51% | 10µM*
O=C(Cc1cc(=O)[nH]c(=O)[nH]1)NCCN1CCOCC1 | 1% | ? | -50% | 13µM*
COc1ccc(-n2ncc3c(NC(C)(C)CO)ncnc32)cc1 | -2% | 10µM* | -17%[10.9 µM] | 13µM*
Cc1ccc(Cn2c(CO)cnc2SCC(=O)Nc2ccc(C)c(Cl)c2)cc1 | ? | 13µM* | -11%[10.9 µM] | -2%
Oc1c(Cl)cc(Cl)c2cccnc12 | . | 3.2µM* | -31% | ?
CC1CCc2nc(NC(=O)C3CCCO3)sc2C1 (stereo not drawn) | ? | 13µM* | -57% | 10µM*
Cc1c(Cl)cccc1-c1ccc(C(=O)Nc2ccc3oc(-c4cccnc4)nc3c2)o1 | 8% | 30% | -30%[10.9 µM] | -10%
O=C(NCCc1nc2ccccc2n1CCCOc1ccc(Cl)cc1)C1CCCCC1 | ? | 16µM* | -5%[10.9 µM] | ?
